# High-throughput results: PubChem BioAssay, National Center for Advancing Translational Sciences (NCATS)
# Most compounds without a hit are left out; they make up all but 1.1% or so of the library.
# a7 integrin act – activators of alpha7 integrin expression for muscular dystrophy; hit rate 0.064% among 350,000; alpha7betagal myoblasts, beta-gal FDG fluorescence, 48 h; Potency, µM (top dose mostly 38.3 µM), inactives show top-dose activation, hits mostly activators;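 note: potency is the fitted concentration of half-maximal effect; 100% = response of the positive control SU9516; nearly all actives have a fitted effect of over 60% in size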
#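 Alpha7betagal+/- myoblasts (passage 13) were plated 16-24 hr, then exposed to compounds (1:260 dilution of DMSO stock) for 48 hours at 37C. After MPER lysis, β-galactosidase reporter activity was read as FDG fluorescence (ex 480/em 540) after 30 minutes.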
# TrxR1 inh – inhibitors of rat thioredoxin reductase 1. O89049. recombinant rTrxR1, NADPH fluorescence consumption, selenite substrate. Potency, µM (highest dose often 114 µM), for inactives: at the top dose activity change, negative = inhibition, usual class: inhibitors. hit rate 1% among 390,000; note: potency is the fitted concentration of half-maximal effect; nearly all actives have a fitted effect of over 65% in size
#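 Rat TrxR1 (90 nM in the dispensed reagent) was pre-reduced with 400 uM NADPH for 5 min at room temperature, then incubated with compound for 15 min. After 400 uM selenite was added, NADPH fluorescence (Ex 340/Em 450 nm) was followed for 8 min.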
# LDHA block – LDHA (human) enzyme inhibition; activity change, % (values are at about 110 or 230 µM); purified LDHA, NADH/diaphorase-resazurin fluorescence; hits give low values; hit rate 0.15% among 480,000; P00338; AID 1347041; in the data active = activity change below about -30%; inconclusive = mostly about -25% to -30%;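 note: plate controls were DMSO wells for no effect and wells without enzyme for full effect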
#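 Human LDH5 (2 nM) was incubated with 0.06 mM NADH and 0.2 mM pyruvate for 5 min at room temperature in Tris pH 7.4. Remaining NADH was coupled through diaphorase/resazurin, and resorufin fluorescence was read at 0 and 20 min.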
# GALK inhibitor – inhibitors of human galactokinase; hit rate 0.007% among 270,000; Purified GALK, Kinase-Glo residual ATP luminescence; Potency, µM (top dose mostly 57.5 µM), without a hit: top-dose activity change, negative = inhibition, most hits filed as inhibitors; note: potency is the fitted concentration of half-maximal effect
#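 The enzyme phosphorylates galactose (100 uM) using ATP (35 uM); inhibition is detected as higher residual ATP, quantified by bioluminescence after 1 h reaction at room temperature, pH 8.0.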
# PI4K2A inh – inhibitors of human PI4K2A; Q9BTU6; purified PI4K2A, ADP-Glo luminescence, 1 h; hits give low values; activity change, negative = inhibition, % at 76.9 µM; hit rate 0.13% among 420,000; AID 1346378; in the data active = activity change below about -50%; inconclusive = mostly about -30% to -49%;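 note: -100% = wells without enzyme as full effect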
# Target sequence (Q9BTU6 whole entry, looked up): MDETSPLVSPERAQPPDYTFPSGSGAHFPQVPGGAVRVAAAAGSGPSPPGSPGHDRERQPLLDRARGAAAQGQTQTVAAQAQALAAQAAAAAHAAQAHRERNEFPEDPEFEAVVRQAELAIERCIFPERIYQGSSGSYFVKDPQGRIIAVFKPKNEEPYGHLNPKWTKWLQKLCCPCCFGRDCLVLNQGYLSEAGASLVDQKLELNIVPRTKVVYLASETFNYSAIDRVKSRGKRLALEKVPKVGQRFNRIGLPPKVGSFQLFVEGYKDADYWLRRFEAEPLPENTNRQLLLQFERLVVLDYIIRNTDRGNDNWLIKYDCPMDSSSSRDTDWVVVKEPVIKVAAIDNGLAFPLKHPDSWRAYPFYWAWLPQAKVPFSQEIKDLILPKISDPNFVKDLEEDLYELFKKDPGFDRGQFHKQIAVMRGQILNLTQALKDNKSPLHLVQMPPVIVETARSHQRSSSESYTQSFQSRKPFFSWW
#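 ADP-Glo luminescence measured ADP generated by PI4K2A enzyme (4 ug/mL before mixing) with 1.2 mM PI substrate (pre-mix) and 300 microM ATP (pre-mix). Tris pH7.5 buffer with MgCl2, Triton X-100; 1 h reaction at ambient temperature.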
# TrxR1 substrate – is turned over as a substrate by rat TrxR1. purified TrxR1 substrate turnover, NADPH consumption readout. Potency, µM (doses to about 114 µM), for the others: at the highest dose activity change, negative = substrate turnover. hit rate 0.01% among 390,000. AID 588456; note: potency is the fitted concentration of half-maximal effect; nearly all actives have a fitted effect of over 50% in size
#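 Rat TrxR1, dispensed at 90 nM, was prereduced with 400 uM NADPH (final) for 5 min at ~22 deg C, then incubated with compound 15 min before 400 uM selenite. A first-read NADPH fluorescence drop versus no-compound background flagged substrates.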
# The depositor's hits bear a star; ? = inconclusive; · = no result shown; [ ] = dose if it differs, or a comment. Unless noted, calls come from the whole dose curve; as a rule, active = well fitted curve in the direction sought with a large enough effect; inconclusive = small, poorly fitted or top-dose-only effect, or another doubt; inactive = no such curve, though single readings can be large; an effect the other way counts as inactive or inconclusive. Unless noted, % is set by controls: 0 for no effect and ±100 for the full control effect.
SMILES,a7 integrin act,TrxR1 inh,LDHA block,GALK inhibitor,PI4K2A inh,TrxR1 substrate
COc1cc(C(=O)OCCNC(=O)c2cccnc2)cc(OC)c1OC,2%,-7%,-2,·,-19,3%[57.1 µM]
Cc1cc(O)c(C(c2ccccc2)N2CCC(C)CC2)c(=O)n1Cc1ccco1 (stereo unspecified),·,-1%[57.1 µM],-12,·,5,-3%[57.1 µM]
N#Cc1c2c(c(Cl)n3c1nc1ccccc13)CCCC2,·,3.5µM*,-2,·,·,2%
O=C(NCc1ccc(Cl)cc1)C1C2C=CC3(CN(Cc4ccccc4)C(=O)C13)O2 (stereo unspecified),·,·,·,·,5,·
COc1ccc(-c2cc(COc3ccccc3)on2)cc1,10µM*,26%,-8,1%,4,-1%
CC(C)c1c(O)nc(SCc2ccc(F)cc2)[nH]c1=O,38%,32%[57.1 µM],-9,-1%,-11,11%[57.1 µM]
Cn1cnc([N+](=O)[O-])c1Oc1ccc2ccccc2c1,-38%,4µM*,20,0%,-1,11%[11.4 µM]
COc1ccc(C(C)=O)cc1COC(=O)c1ccc(S(=O)(=O)N(C)C)cc1,2%,45µM*,-2,-2%,4,5%
Cc1nc2ccccc2c(C(=O)O)c1C,·,·,-2,·,·,·
Cc1ccnc(SCCn2c(N3CCN(CCO)CC3)nc3c2c(=O)n(C)c(=O)n3C)n1,·,·,5,·,·,·
CC(C)CC(=O)N1CCC(N2CCN(C)CC2)CC1,·,·,8,·,·,·
O=C1NC(C(=O)O)=CC(c2ccccc2Cl)N1 (stereo unspecified),·,·,8,·,·,·
COc1ccc(NC(=O)Cc2cccc3ccccc23)c2cccnc12,·,·,13,·,·,·
Cc1ccc(F)cc1NC(=O)CC(C)(C(=O)O)c1ccccc1 (stereo unspecified),·,·,-5,·,·,·
COc1ccccc1CN1CCN(C(=O)c2ccncc2)CC1,-26%,-11%,-30*,-7%,11,-8%
N#Cc1c(SCC(=O)Nc2ccccc2)nc(N2CCCC2)c2c1CCCC2,·,·,1,·,·,·
O=[N+]([O-])c1ccc(Sc2ccncn2)c([N+](=O)[O-])c1,-66%,·,1,·,20,·
N#CC1(NC(=O)CSc2ccc3c(c2)OCCCO3)CCCC1,·,·,10,·,·,·
COc1ccc(-n2c(C)c(C(C)=O)c3cc(OC(C)=O)ccc32)cc1,10µM*,6%,-1,5%,-2,-6%
Cc1ccc(C(=O)c2no[n+]([O-])c2C(=O)c2ccc(C)cc2)cc1,-66%,0.89µM*,-2,·,0,-3%
CCCCC1=CC2=C(c3ccco3)C(=O)C(C)(OC(=O)c3ccc(OC)cc3)C(=O)C2=CN1Cc1ccccc1 (stereo unspecified),20%,45µM*,13,-2%,-9,-5%
CCOC(=O)C1CCN([C@H]2CS(=O)(=O)C[C@@H]2S(=O)(=O)c2ccc(F)cc2)CC1,·,·,-3,·,·,·
O=C(CC(c1ccc(F)cc1)N1Cc2ccccc2C1=O)NCc1ccc(F)cc1 (stereo unspecified),·,·,-1,·,·,·
O=C(Nc1ccccc1)C(=O)Nc1ccccn1,6%,19%,-6,7%,-22,14%
CCOC(=O)C(=Cc1ccc(C)cc1)C(=O)OCC,·,·,8,·,·,·
SMILES,a7 integrin act,TrxR1 inh,LDHA block,GALK inhibitor,PI4K2A inh,TrxR1 substrate
CCOc1ccccc1Oc1coc2cc(OC(=O)c3ccc4c(c3)OCO4)ccc2c1=O,·,·,-31*,·,·,·
O=C(CSc1ncc(-c2ccc(F)cc2)o1)NC1CCCC1,·,·,-7,·,·,·
CCn1c(Cl)c(C=O)s/c1=N\S(=O)(=O)c1ccccc1,-53%,1.4µM*,-7,-2%,12,-4%
COC(=O)CN(C)C1CC(=O)N(c2ccc(Cl)cc2)C1=O (stereo unspecified),21%,35µM*,-3,-2%,3,-1%
O=C(c1ccc(Cl)cc1)C(CN1CCCCCC1)c1ccccc1 (stereo unspecified),·,·,-2,·,·,·
O=[N+]([O-])c1ccc(/C=N/O)cc1,·,·,0,·,·,·
CC(=O)N(C(C)=O)c1ncnc2c1c(-c1ccc(Cl)cc1)nn2C(C)(C)C,7%,5%[57.1 µM],-48*,3%,13,51%
Cc1cc(C)nc(N2N=C(C(C)(C)C)CC2=O)n1,-10%,40µM*,0,0%,5,10%
CCN1CCN(C(c2ccccc2)c2c(O)cc(C)n(Cc3ccco3)c2=O)CC1 (stereo unspecified),·,7.9µM*,-11,·,-1,-4%[57.1 µM]
Cc1ccc(NC(=O)CSc2ccc(-c3ccco3)nn2)cc1,-10%,?,-12,1%,-1,-2%[57.1 µM]
C=CCNC(=S)NNC(=O)C(C)C,·,·,-1,·,·,·
Clc1ccc(Oc2ccc3nnnn3n2)c(Br)c1,·,·,-2,·,·,·
Cc1ccc(S(=O)(=O)N2CCN(C(=O)COC(=O)c3cccc4ccccc34)CC2)c(C)c1,·,·,-3,·,·,·
O=S(=O)(NCCO)c1ccc2c(c1)Cc1cc(S(=O)(=O)NCCO)ccc1-2,21%,5%[57.1 µM],-4,4%,5,10%[57.1 µM]
Cc1cccc(NC(=O)COC(=O)Cn2cnc3c2c(=O)n(C)c(=O)n3C)c1,·,·,9,·,·,·
Cc1ccc(-c2cc(C(=O)OCC(N)=O)c3ccccc3n2)cc1,·,·,-1,·,·,·
O=C1/C(=C\c2ccccc2)CN(C(=O)CCN2CCCCC2)C/C1=C/c1ccccc1,-57%,5µM*,3,·,-24,-9%
Cc1ccc(/C=C2/NC(=O)N(c3ccccc3)C2=O)o1,18%,50µM*,25,-1%,1,-13%
Cc1cc2ccccc2n1CCNC(=O)c1ccc(Br)o1,-21%,10µM*,-9,10%,-10,13%[57.1 µM]
Cc1cc(C)cc(N2C(=O)c3nccnc3C2=O)c1,12%,6%,-8,0%,-2,-2%
CC(NC(=O)/C=C/c1ccco1)c1nc2ccccc2n1Cc1ccccc1F (stereo unspecified),13%,50µM*,-4,0%,-8,-16%
C=CCNC(=O)NC(=O)CN(C)CCOc1cccc(C)c1,·,·,-2,·,·,·
CCC(=O)Nc1cc(C)ccc1NC(=O)c1cccs1,·,·,-31*,·,·,·
CCC(=O)Oc1ccc2c(c1)O/C(=C\c1ccco1)C2=O,-39%,79µM*,1,-3%,-29,-7%
Cc1ccnc(NC(c2ccsc2)c2ccc3ccc(C)nc3c2O)c1 (stereo unspecified),-58%,3.5µM*,7,0%,4,6%
CCC(=O)N1CCCC1Cc1ccccc1 (stereo unspecified),·,·,-9,·,·,·
Cc1noc(CSc2ccccc2C(=O)N2CC=C(c3ccccc3)CC2)n1,·,·,3,·,·,·
CCOC(=O)C1CCN(c2ccc(Cl)nn2)CC1,22%,23%,-6,0%,3,9%
